Reference: paper PMC5540273 (PLoS ONE, 2017)

Assays:
Settings in all cases: concentration: 1 μM, replicates: in singlicate; n = 1
SNARK = system: T1, SNARK
T1 construct: gene NUAK2

SNRK = system: SNRK
SRC = system: SRC
SRMS = system: SRMS
SRPK1 = system: SRPK1
SRPK2 = system: SRPK2
SRPK3 = system: SRPK3
STK16 = system: STK16
STK33 = system: STK33
STK35 = system: STK35
STK36 = system: STK36
STK39 = system: STK39
SYK = system: SYK
SgK110 = system: SgK110
TAK1 = system: T2, TAK1
T2 construct: gene MAP3K7

TAOK1 = system: TAOK1
TAOK2 = system: TAOK2
TAOK3 = system: TAOK3
TBK1 = system: TBK1
TEC = system: TEC
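Further: KINOMEscan kinase panel screen.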

Structure (SMILES)	%Inh (SNARK)	%Inh (SNRK)	%Inh (SRC)	%Inh (SRMS)	%Inh (SRPK1)	%Inh (SRPK2)	%Inh (SRPK3)	%Inh (STK16)	%Inh (STK33)	%Inh (STK35)	%Inh (STK36)	%Inh (STK39)	%Inh (SYK)	%Inh (SgK110)	%Inh (TAK1)	%Inh (TAOK1)	%Inh (TAOK2)	%Inh (TAOK3)	%Inh (TBK1)	%Inh (TEC)
COc1cccc(NC(=O)NCCNc2ccnc(Nc3ccc(F)cc3)n2)c1 [GSK1379879]	0%	0%	0%	0%	0%	0%	3%	0%	0%	1%	0%	1%	20%	0%	0%	0%	0%	0%	13%	0%
Cn1cc(-c2ccc3c(c2)CCN3C(=O)Cc2cc(F)cc(C(F)(F)F)c2)c2c(N)ncnc21 [GSK2635225]	10%	0%	29%	0%	18%	0%	2%	20%	0%	0%	19%	0%	27%	0%	39%	0%	0%	0%	21%	0%
CCNc1nccc(-c2c(-c3ccc(F)cc3)ncn2C2CCN(C)CC2)n1	0%	0%	9%	0%	16%	0%	0%	31%	2%	0%	25%	0%	0%	0%	0%	0%	0%	0%	1%	14%
Cl.Cl.NC(CNC(=O)c1cc(Br)c(-c2ccnc3[nH]ccc23)s1)c1ccccc1 (stereo not shown) [GSK1322949]	74%	0%	0%	0%	80%	80%	83%	61%	53%	20%	0%	5%	27%	0%	36%	66%	3%	44%	20%	1%
CC(=O)Nc1cn2nc(Oc3cccc(NC(=O)c4cccc(C(F)(F)F)c4)c3)ccc2n1	0%	0%	99.9%	11%	0%	22%	9%	10%	3%	1%	0%	15%	14%	0%	21%	0%	34%	0%	57%	18%
CC(C)c1nc(-c2ccc(F)c(NS(=O)(=O)c3c(F)cccc3F)c2)c(-c2ccnc(Nc3ccc(N4CCOCC4)nc3)n2)s1 [GSK1804250]	17%	0%	100%	99.9%	54%	0%	18%	39%	8%	74%	100%	11%	46%	0%	46%	4%	0%	5%	6%	45%
N#CC1(c2cccc(C(=O)Nc3cccc(Oc4ccc5nc(NC(=O)C6CC6)sc5n4)c3)c2)CC1	0%	0%	97.6%	15%	0%	0%	0%	0%	16%	0%	0%	0%	22%	17%	0%	0%	28%	0%	15%	0%
O=C(Nc1n[nH]c2nc(-c3ccccc3O)ccc12)C1CC1 [SB-711880]	0%	0%	0%	0%	0%	0%	23%	15%	0%	57%	0%	0%	0%	0%	9%	9%	0%	0%	27%	63%
c1ccc(Oc2ccc(Nc3ccnc4cc(-c5ccc(CN6CCCCC6)o5)ccc34)cc2)nc1 [GW567143]	9%	0%	37%	94.2%	0%	0%	20%	0%	99.9%	59%	0%	0%	0%	0%	0%	0%	0%	0%	0%	41%
Cc1ccc(-c2ccc3occ(-c4ccc(S(C)=O)cc4)c3c2)nn1 (stereo not shown)	0%	0%	6%	0%	0%	6%	0%	12%	0%	0%	0%	0%	5%	0%	0%	0%	0%	0%	47%	0%
COc1cccc(C2=C(Nc3cccc(O)c3)C(=O)NC2=O)c1 [SB-390771]	0%	0%	0%	0%	2%	0%	13%	100%	0%	0%	0%	8%	22%	18%	100%	10%	36%	9%	30%	7%
